Assay results taken from PubChem BioAssay.
Calls of active or inactive are those of the source.

Key:
[1] = tested on: Plasmodium falciparum Sir2 (PF13_0152, Sir2A); assay: Plasmodium falciparum Sir2A binding compounds – biochemical, small-molecule microarray, 635 nm fluorescence, primary screen (AID 1098); settings: fluorescence 635 nm, higher = more signal;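 also: score merges spot fluorescence intensity with its signal-to-noise ratio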
[2] = probe aDKK1 binding to arrayed compounds – biochemical, biotinylated probe, 635/667 nm fluorescence, primary screen (AID 1099); settings: small-molecule microarray, higher = more signal;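 also: score merges 667nm spot fluorescence with signal to noise across triplicate slides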
[3] = probe aCHRDL2 binding to arrayed compounds – biochemical, biotinylated probe, 635/667 nm fluorescence, primary screen (AID 1100); settings: small-molecule microarray, higher = more signal
[4] = change in splice reporter luminescence, either direction, cell-based, HEK293, spliceosome inhibition project, primary screen (AID 1101); settings: HEK293 splicing luciferase reporter, 24 h, higher = more signal, called active from +8 up or from −8 down;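 also: HEK293 cells carrying a splicing-competent luciferase reporter gene; test concentration not given here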
[5] = target: Fibroblast growth factor 10 (Homo sapiens) (UniProt O15520); assay: compounds binding fibroblast growth factor 10 – biochemical, small-molecule microarray, 635 nm fluorescence, primary screen (AID 1102); settings: FGF10 binding, fluorescence 635 nm, higher = more signal
Sequence of Fibroblast growth factor 10 (Homo sapiens) (O15520 whole entry, looked up): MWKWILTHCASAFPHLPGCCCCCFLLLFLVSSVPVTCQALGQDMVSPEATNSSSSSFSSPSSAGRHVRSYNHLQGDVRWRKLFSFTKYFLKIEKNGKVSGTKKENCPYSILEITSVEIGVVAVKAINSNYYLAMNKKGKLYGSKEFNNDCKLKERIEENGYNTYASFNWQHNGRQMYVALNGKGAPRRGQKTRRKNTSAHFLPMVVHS

[6] = tested on: glycogen synthase kinase-3 (GSK3A per assay name; protocol says GSK3B); assay: compounds binding glycogen synthase kinase-3 – biochemical, small-molecule microarray, 635 nm fluorescence, GSK3A, primary screen (AID 1103); settings: fluorescence 635 nm, higher = more signal; also: the record names both GSK3A and GSK3B
[7] = target: Epidermal growth factor receptor (Homo sapiens) (UniProt P00533); assay: compounds binding epidermal growth factor receptor – biochemical, small-molecule microarray, 635 nm fluorescence, primary screen (AID 1104); settings: EGFR binding, higher = more signal;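 also: score merges 667 nm emission intensity with spot signal to noise over triplicate slides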
Sequence of Epidermal growth factor receptor (Homo sapiens) (P00533 whole entry, looked up): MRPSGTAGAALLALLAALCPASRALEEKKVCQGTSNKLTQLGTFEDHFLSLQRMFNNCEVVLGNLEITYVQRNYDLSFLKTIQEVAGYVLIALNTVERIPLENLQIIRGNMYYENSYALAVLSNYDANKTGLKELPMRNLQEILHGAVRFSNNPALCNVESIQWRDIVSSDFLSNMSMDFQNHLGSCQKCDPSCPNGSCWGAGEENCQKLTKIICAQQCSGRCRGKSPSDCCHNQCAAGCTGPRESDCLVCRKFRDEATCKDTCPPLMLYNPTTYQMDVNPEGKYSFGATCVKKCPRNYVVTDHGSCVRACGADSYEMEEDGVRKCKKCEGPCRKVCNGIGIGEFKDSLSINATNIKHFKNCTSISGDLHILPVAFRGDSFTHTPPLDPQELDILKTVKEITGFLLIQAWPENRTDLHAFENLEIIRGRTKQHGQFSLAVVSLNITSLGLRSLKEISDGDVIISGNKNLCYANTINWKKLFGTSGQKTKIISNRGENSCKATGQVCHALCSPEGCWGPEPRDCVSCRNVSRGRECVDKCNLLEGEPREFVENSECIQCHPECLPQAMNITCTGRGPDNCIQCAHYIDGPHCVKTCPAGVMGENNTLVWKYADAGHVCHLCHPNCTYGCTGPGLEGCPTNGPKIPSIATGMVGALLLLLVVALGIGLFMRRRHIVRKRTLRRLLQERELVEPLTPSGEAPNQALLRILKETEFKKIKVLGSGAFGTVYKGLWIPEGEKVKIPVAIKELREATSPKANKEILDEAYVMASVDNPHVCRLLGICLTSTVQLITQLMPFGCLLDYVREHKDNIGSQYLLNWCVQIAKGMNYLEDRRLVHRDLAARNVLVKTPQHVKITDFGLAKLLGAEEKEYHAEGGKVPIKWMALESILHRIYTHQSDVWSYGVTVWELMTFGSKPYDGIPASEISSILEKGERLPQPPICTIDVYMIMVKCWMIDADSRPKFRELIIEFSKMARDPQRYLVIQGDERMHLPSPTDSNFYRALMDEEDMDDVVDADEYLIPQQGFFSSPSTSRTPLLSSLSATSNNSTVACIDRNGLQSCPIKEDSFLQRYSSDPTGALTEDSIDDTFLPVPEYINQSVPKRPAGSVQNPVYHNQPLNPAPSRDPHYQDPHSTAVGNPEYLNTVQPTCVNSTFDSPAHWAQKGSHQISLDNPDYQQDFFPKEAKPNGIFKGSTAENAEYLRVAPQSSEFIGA

[8] = target: Follistatin-related protein 3 (Homo sapiens) (UniProt O95633); assay: compounds binding follistatin-related protein 3 – biochemical, small-molecule microarray, 635 nm fluorescence, primary screen (AID 1105); settings: FSTL3 binding, higher = more signal;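 also: score merges emission near 667 nm and signal to noise per printed spot across three slides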
Sequence of Follistatin-related protein 3 (Homo sapiens) (O95633 whole entry, looked up): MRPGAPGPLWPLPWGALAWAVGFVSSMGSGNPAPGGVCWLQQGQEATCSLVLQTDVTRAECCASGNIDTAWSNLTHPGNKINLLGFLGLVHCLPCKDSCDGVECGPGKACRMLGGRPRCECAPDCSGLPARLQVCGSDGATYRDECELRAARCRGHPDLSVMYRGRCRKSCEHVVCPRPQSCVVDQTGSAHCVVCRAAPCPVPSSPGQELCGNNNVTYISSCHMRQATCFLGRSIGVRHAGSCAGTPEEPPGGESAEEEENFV

[9] = target: Dickkopf-related protein 1 (Homo sapiens) (UniProt O94907); assay: small molecules binding DKK1 protein – biochemical, small-molecule microarray, 635 nm fluorescence scan, primary screen (AID 1106); settings: higher = more signal;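 also: score merges emission near 667 nm with signal to noise over three replicate slides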
Sequence of Dickkopf-related protein 1 (Homo sapiens) (O94907 whole entry, looked up): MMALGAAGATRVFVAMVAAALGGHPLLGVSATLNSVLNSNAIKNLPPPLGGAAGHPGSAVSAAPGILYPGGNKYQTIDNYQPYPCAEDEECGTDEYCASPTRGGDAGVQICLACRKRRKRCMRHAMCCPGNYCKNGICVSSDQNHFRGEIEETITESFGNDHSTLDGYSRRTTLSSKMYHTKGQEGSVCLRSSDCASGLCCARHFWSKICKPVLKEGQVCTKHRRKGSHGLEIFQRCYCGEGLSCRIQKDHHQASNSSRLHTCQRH

[10] = tested on: Inhibin beta A chain (activin A); assay: small molecules binding activin A – biochemical, small-molecule microarray, 635 nm fluorescence scan, primary screen (AID 1107); settings: INHBA, higher = more signal;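 also: mouse activin A protein probed at 4.33 µg/mL on printed slides; score merges bound-protein fluorescence near 667 nm with spot signal-to-noise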
[11] = tested on: Human papillomavirus type 1a protein E7 (residues 44-93); assay: small molecules binding HPV E7 44-93 – biochemical, small-molecule microarray, residues 44-93, 635 nm fluorescence, primary screen (AID 1108); settings: fluorescence 635 nm, higher = more signal;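 also: E7 fragment applied at 1 µg/mL in TBST for 1 h at 4 C; score combines spot fluorescence with its signal to noise ratio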
[12] = hepatitis C replication reporter changes, two-sided – Huh7 cells, luciferase reporter, HCV replication inhibitor project, primary screen (AID 1109); settings: Huh7 HCV replicon luciferase reporter, 48 h; higher = more signal;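 also: huh7 hepatoma cells harbouring a luciferase neomycin HCV replicon reporter; luciferase luminescence as measure of HCV replicon replication; test concentration not given here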
[13] = target: Left-right determination factor 2 (Homo sapiens) (UniProt O00292); assay: small molecules binding LEFTY2 protein – biochemical, small-molecule microarray, 635 nm fluorescence scan, primary screen (AID 1110); settings: higher = more signal
Sequence of Left-right determination factor 2 (Homo sapiens) (O00292 whole entry, looked up): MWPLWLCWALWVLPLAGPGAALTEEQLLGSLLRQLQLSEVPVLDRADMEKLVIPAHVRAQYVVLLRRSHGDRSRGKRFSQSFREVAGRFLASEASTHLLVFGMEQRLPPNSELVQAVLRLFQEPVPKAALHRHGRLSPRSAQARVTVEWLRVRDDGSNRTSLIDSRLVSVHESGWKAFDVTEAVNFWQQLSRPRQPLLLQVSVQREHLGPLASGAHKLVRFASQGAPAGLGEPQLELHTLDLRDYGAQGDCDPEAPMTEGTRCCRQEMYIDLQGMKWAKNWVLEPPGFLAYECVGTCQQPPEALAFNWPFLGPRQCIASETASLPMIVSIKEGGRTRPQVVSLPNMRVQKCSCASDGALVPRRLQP

[14] = target: Calmodulin-1 (Homo sapiens) (UniProt P0DP23); assay: small molecules binding calmodulin-1 with EGTA – biochemical, small-molecule microarray, Cy5-labelled CALM1, profiling panel (AID 1111); settings: Cy5-CALM1 binding fluorescence, higher = more signal;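 also: labelled calmodulin applied in Tris saline Tween buffer holding calcium plus EGTA and DTT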
[15] = target: Calmodulin-1 (Homo sapiens) (UniProt P0DP23); assay: small molecules binding Ca-loaded calmodulin-1 – biochemical, small-molecule microarray, Cy5-labelled CALM1, plus calcium, artefact control for SMM control-protein annotation, profiling panel (AID 1112); settings: Cy5-CALM1 binding fluorescence, higher = more signal;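 also: score merges spot fluorescence with signal to noise from triplicate slides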
[16] = probe aWnt5a binding to arrayed compounds – biochemical, biotinylated probe, 635/667 nm fluorescence, primary screen (AID 1113); settings: small-molecule microarray, higher = more signal;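 also: score merges 667 nm fluorescence intensity with signal-to-noise per printed feature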
[17] = probe aShh binding to arrayed compounds – biochemical, biotinylated probe, 635/667 nm fluorescence, primary screen (AID 1114); settings: small-molecule microarray, higher = more signal;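 also: probe is biotin-labelled aShh protein from a stem cell growth factor screen; measures binding of labelled protein to compounds printed on the slide; score merges feature fluorescence at 667 nm with signal-to-noise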
[18] = probe aNog binding to arrayed compounds – biochemical, biotinylated probe, 635/667 nm fluorescence, primary screen (AID 1115); settings: small-molecule microarray, higher = more signal;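 also: probe is biotinylated aNog protein used at 0.15 µg/mL for 1 h at 4 C; z-score combines 667 nm fluorescence of each spot with its signal to noise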
[19] = target: Torsin-1A-interacting protein 1 (Homo sapiens) (UniProt Q5JTV8); assay: compound microarray binding of lysate hLAP1 – cell lysate, small-molecule microarray, COS7 lysate, 635/667 nm fluorescence, primary screen (AID 1116); settings: 635 nm fluorescence, higher = more signal
Sequence of Torsin-1A-interacting protein 1 (Homo sapiens) (Q5JTV8 whole entry, looked up): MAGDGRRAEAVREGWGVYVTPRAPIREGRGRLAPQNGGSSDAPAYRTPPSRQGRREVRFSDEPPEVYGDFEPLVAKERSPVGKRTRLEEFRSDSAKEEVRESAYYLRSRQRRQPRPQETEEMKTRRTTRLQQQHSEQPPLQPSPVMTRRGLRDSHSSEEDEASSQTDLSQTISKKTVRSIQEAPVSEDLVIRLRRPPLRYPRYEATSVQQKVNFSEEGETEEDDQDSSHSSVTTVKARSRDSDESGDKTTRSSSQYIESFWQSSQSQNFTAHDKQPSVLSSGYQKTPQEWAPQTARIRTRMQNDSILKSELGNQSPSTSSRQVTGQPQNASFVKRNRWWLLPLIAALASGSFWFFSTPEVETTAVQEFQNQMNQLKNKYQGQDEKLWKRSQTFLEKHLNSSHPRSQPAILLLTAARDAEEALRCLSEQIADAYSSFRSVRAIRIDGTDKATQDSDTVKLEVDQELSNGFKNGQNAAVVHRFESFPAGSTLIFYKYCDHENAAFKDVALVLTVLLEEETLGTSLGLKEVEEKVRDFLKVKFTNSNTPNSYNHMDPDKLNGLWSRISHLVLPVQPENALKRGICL

[20] = target: Alpha-bungarotoxin (Bungarus multicinctus) (UniProt P60615); assay: compounds binding labelled alpha-BTX control protein – biochemical, small-molecule microarray, Alexa647 label, 635/667 nm fluorescence, artefact control for SMM control protein annotation, profiling panel (AID 1117); settings: alpha-BTX-A647 binding fluorescence, higher = more signal
Sequence of Alpha-bungarotoxin (Bungarus multicinctus) (P60615 whole entry, looked up): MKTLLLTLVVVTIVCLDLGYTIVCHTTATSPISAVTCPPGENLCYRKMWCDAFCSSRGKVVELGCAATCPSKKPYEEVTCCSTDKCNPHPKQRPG

SMILES | composite z-score [1] | composite z-score [2] | composite z-score [3] | z-score [4] | composite z-score [5] | composite z-score [6] | composite z-score [7] | composite z-score [8] | composite z-score [9] | composite z-score [10] | composite z-score [11] | z-score [12] | composite z-score [13] | composite z-score [14] | composite z-score [15] | composite z-score [16] | composite z-score [17] | composite z-score [18] | composite z-score [19] | composite z-score [20]
O=C1OCCC/C=C\[C@H]2OC34C=CCN(Cn5nnc6ccccc65)C(=O)[C@H]3N(CCCO)C(=O)[C@@H]4C12 (stereo not given in full) | 0.649 | -0.282 | 0.741 | 0.288 (inactive) | -1.34 | -0.556 | -1.43 | -0.921 | -1.16 | -0.0648 | 0.692 | -1.01 | -2 | -0.44 | 0.458 | -0.191 | 0.0952 | 0.574 | 2.11 | -1.75
CC(c1ccccc1)C(O)C1C=CC2C(=O)N(c3ccccc3)C(=O)C2N1Nc1ccccc1F (stereo not given) | 0.308 | 0.535 | 1.09 | -1.02 (inactive) | 0.356 | 0.214 | -0.0346 | 0.683 | -0.526 | 0.913 | 1.4 | -1.55 | 0.0648 | -0.32 | -0.539 | 0.0485 | -0.203 | -0.453 | 1.03 | 0.667
CCOC(=O)C1=C[C@@H](C(C)(C)C)N(S(=O)(=O)c2ccc(C)cc2)[C@H]1c1ccc(Cl)c(Cl)c1 | 1.1 | 0.665 | 0.827 | 0.425 (inactive) | 0.733 | 1.3 | 0.481 | 0.924 | 0.023 | 0.326 | 1.34 | -0.501 | 0.595 | 1.46 | 0.122 | -0.154 | 0.213 | 0.863 | 0.735 | 1.35
OCCCc1cc[n+](Cc2cccc(OC(F)(F)F)c2)cc1 | 1.67 | 0.237 | 0.526 | -0.109 (inactive) | 0.0895 | 0.873 | 0.0648 | 1.03 | 0.346 | 1.14 | 1.47 | 0.242 | 0.208 | 0.66 | 0.56 | -0.0758 | 0.199 | 0.134 | 0.925 | 0.718
Cc1c(NC(=O)/C(C#N)=C/C=C/c2ccccc2)c(=O)n(-c2ccccc2)n1C | 0.504 | -0.0814 | -0.366 | 0.777 (inactive) | -0.0134 | 0.234 | 0.513 | 0.573 | 0.425 | 0.772 | -0.353 | -0.683 | 0.277 | 0.193 | -0.0357 | -0.145 | -0.416 | -0.49 | -0.296 | 0.754
COCCCNC(=O)[C@]1(Cc2ccccc2N=[N+]=[N-])N=C(c2ccc(OCCCO)cc2)O[C@@H]1c1ccccc1CN=[N+]=[N-] | 1.09 | 1.2 | 1.01 | -0.4 (inactive) | 1.26 | 0.644 | 0.504 | 0.912 | 0.318 | 0.928 | 1.45 | -3.09 | 0.331 | 1.5 | 0.813 | 0.0952 | 0.496 | 0.555 | 1.39 | 1.01
COC(=O)[C@@]1(Cc2ccc(F)cc2)[C@H]2c3cc(C(=O)N(C)C)n(CCCNc4ccc(C(F)(F)F)cc4Cl)c3C[C@H]2CN1C(=O)c1ccccc1 | 1.08 | 1.4 | 1.38 | -1.75 (inactive) | 0.808 | 1.29 | -0.19 | 1.2 | -0.667 | -0.0131 | 1.4 | -2.38 | -0.385 | 2.36 | 1.31 | 0.284 | 0.391 | 1.53 | 1.37 | 1.85
CN(C)CCCCCCNC(=O)[C@@H]1C[C@@H]2C(=O)NCC(=O)N2[C@@H]1c1cccc(OCCO)c1 | 1.39 | 0.156 | -0.0688 | 0.0236 (inactive) | 1.34 | 1.36 | 0.654 | 1.48 | 1.28 | 0.433 | 1.12 | -0.358 | 1.36 | 0.138 | -0.708 | -0.0222 | 0.0948 | 0.107 | 1.88 | -0.0783
COc1c(C)cc(-c2cc3c(c(-c4ccccc4)n2)[Si](C(C)C)(C(C)C)O[C@H]3c2ccccc2)cc1C | -0.14 | -0.16 | -0.327 | 0.139 (inactive) | 0.397 | 0.02 | 0.0111 | 0.168 | 0.211 | 0.0244 | -0.217 | -0.526 | -0.009 | -0.0867 | -0.24 | -0.006 | -0.147 | -0.482 | 0.38 | 0.614
O=C1OCCC=C[C@H]2OC34C=CCN(c5ccc6ccccc6c5)C(=O)[C@H]3N(CCCCCCO)C(=O)[C@@H]4C12 (stereo not given in full) | 0.924 | -0.0082 | 0.187 | -0.225 (inactive) | -0.916 | -0.817 | -1.07 | -0.917 | -1.26 | 0.56 | 0.404 | 0.0919 | -0.431 | -0.611 | -0.321 | -0.176 | -0.0337 | -0.201 | 0.164 | -1.37
C#C[C@H]1Oc2ccccc2S(=O)(=O)N2CCC[C@@H]12 | 0.578 | -0.215 | -0.0688 | 0.724 (inactive) | -0.0502 | 0.0695 | 0.354 | 0.712 | 1.29 | 1.74 | -0.137 | -0.871 | 0.533 | -0.982 | -0.495 | -0.169 | 0.0815 | -0.1 | 0.0849 | -0.288
